Test results reported in PubChem BioAssay AID1159580 (chemical genetic matrix, 2015).
In all, about 5,500 compounds went through this assay and about 2,000 (36%) were called active. Not shown: some 18% with an inconclusive outcome. Cut-off read from the data, not from the text of the source: active = normalized growth mostly below about 0.91 (no sharp cut-off); inconclusive = no clear call, values can overlap the other calls; inactive = mostly above about 0.92. The list shows a part of the results.

Test: chemical genetic growth profiling, strain panel (AID 1159580);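 note: tested at 20 µM; growth read once vehicle control cultures reached saturation at 30 °C; 1 = growth at the plate median or of vehicle wells; lower values mean less growth of the strain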
Conditions: growth OD

Measured: normalized growth

CNC(C)C(O)c1ccccc1 (centres undefined)
inactive: S. cerevisiae deletion strains, locus YJR043C, strain POL32, active compounds read low 0.999 | S. cerevisiae deletion strains, locus YJR066W, strain TOR1, active compounds read low 0.987 | S. cerevisiae deletion strains, locus YKL009W, strain mrt4, active compounds read low 1.01 | S. cerevisiae deletion strains, locus YKL068W, active compounds read low 1.01 | S. cerevisiae deletion strains, locus YKL085W, strain MDH1 (second series), active compounds read low 1 | S. cerevisiae deletion strains, locus YKL085W, strain MDH1, active compounds read low 1 | S. cerevisiae deletion strains, locus YKL160W, strain elf1, active compounds read low 1.02 | S. cerevisiae deletion strains, locus YKL190W, strain CNB1, active compounds read low 1.01 | S. cerevisiae deletion strains, locus YKR001C, strain vps1, active compounds read low 1.03 | S. cerevisiae deletion strains, locus YKR026C, strain gcn3, active compounds read low 1.01 | S. cerevisiae deletion strains, locus YKR091W, strain srl3, active compounds read low 1.01 | S. cerevisiae deletion strains, locus YLL001W, strain dnm1, active compounds read low 1.03 | S. cerevisiae deletion strains, locus YLL026W, active compounds read low 1.01 | S. cerevisiae deletion strains, locus YLL041C, strain sdh2, active compounds read low 1.01 | S. cerevisiae deletion strains, locus YLR027C, strain aat2, active compounds read low 1.02 | S. cerevisiae deletion strains, locus YLR039C, strain RIC1, active compounds read low 0.995 | S. cerevisiae deletion strains, locus YLR058C, strain SHM2, active compounds read low 1 | S. cerevisiae deletion strains, locus YLR102C, strain apc9, active compounds read low 1.02 | S. cerevisiae deletion strains, locus YLR113W, strain HOG1, active compounds read low 0.963 | S. cerevisiae deletion strains, locus YLR221C, strain rsa3, active compounds read low 1.01 | S. cerevisiae deletion strains, locus YLR258W, strain gsy2, active compounds read low 1.01 | S. cerevisiae deletion strains, locus YLR262C, strain YPT6 (second series), active compounds read low 1.01 | S. cerevisiae deletion strains, locus YLR262C, strain YPT6, active compounds read low 1.03 | S. cerevisiae deletion strains, locus YLR268W, strain sec22, active compounds read low 1.02 | S. cerevisiae deletion strains, locus YLR320W, strain mms22, active compounds read low 1.02 | S. cerevisiae deletion strains, locus YLR330W, strain CHS5, active compounds read low 1 | S. cerevisiae deletion strains, locus YLR342W, strain FKS1 (second series), active compounds read low 1 | S. cerevisiae deletion strains, locus YLR342W, strain FKS1, active compounds read low 1.02 | S. cerevisiae deletion strains, locus YLR357W, strain rsc2, active compounds read low 1.05 | S. cerevisiae deletion strains, locus YLR370C, strain arc18, active compounds read low 1.01 | S. cerevisiae deletion strains, locus YLR371W, strain rom2, active compounds read low 1.02 | S. cerevisiae deletion strains, locus YLR384C, strain iki3, active compounds read low 1.02 | S. cerevisiae deletion strains, locus YLR418C, strain cdc73, active compounds read low 1.04 | S. cerevisiae deletion strains, locus YML016C, strain PPZ1, active compounds read low 1.01 | S. cerevisiae deletion strains, locus YML032C, strain rad52, active compounds read low 1.03 | S. cerevisiae deletion strains, locus YML120C, strain ndi1, active compounds read low 1.02 | S. cerevisiae deletion strains, locus YML124C, strain tub3, active compounds read low 1.03 | S. cerevisiae deletion strains, locus YMR058W, strain fet3, active compounds read low 1.02 | S. cerevisiae deletion strains, locus YMR078C, strain ctf18, active compounds read low 1.03 | S. cerevisiae deletion strains, locus YMR125W, strain sto1, active compounds read low 0.996 | S. cerevisiae deletion strains, locus YMR129W, active compounds read low 1 | S. cerevisiae deletion strains, locus YMR205C, strain PFK2, active compounds read low 1.01 | S. cerevisiae deletion strains, locus YMR223W, strain ubp8, active compounds read low 1.02 | S. cerevisiae deletion strains, locus YMR231W, strain pep5, active compounds read low 1.01 | S. cerevisiae deletion strains, locus YMR307W, strain GAS1, active compounds read low 1.02 | S. cerevisiae deletion strains, locus YNL067W, strain RPL9B, active compounds read low 1 | S. cerevisiae deletion strains, locus YNL071W, strain lat1, active compounds read low 1.02 | S. cerevisiae deletion strains, locus YNL128W, strain TEP1, active compounds read low 1.02 | S. cerevisiae deletion strains, locus YNL183C, strain NPR1, active compounds read low 0.971 | S. cerevisiae deletion strains, locus YNL209W, strain ssb2, active compounds read low 1.01 | S. cerevisiae deletion strains, locus YNL233W, strain BNI4, active compounds read low 1 | S. cerevisiae deletion strains, locus YNL248C, strain rpa49, active compounds read low 1.01 | S. cerevisiae deletion strains, locus YNL250W, strain rad50, active compounds read low 1.02 | S. cerevisiae deletion strains, locus YNL271C, strain bni1, active compounds read low 1.02 | S. cerevisiae deletion strains, locus YNL298W, strain CLA4, active compounds read low 1.03 | S. cerevisiae deletion strains, locus YNL307C, strain MCK1, active compounds read low 1.04 | S. cerevisiae deletion strains, locus YNL322C, strain KRE1 (second series), active compounds read low 1.01 | S. cerevisiae deletion strains, locus YNR049C, strain mso1, active compounds read low 1.01 | S. cerevisiae deletion strains, locus YNR052C, strain pop2, active compounds read low 1.02 | S. cerevisiae deletion strains, locus YOL006C, strain TOP1, active compounds read low 0.993 | S. cerevisiae deletion strains, locus YOL012C, strain htz1 1.14 | S. cerevisiae deletion strains, locus YOL147C, strain pex11, active compounds read low 1.03 | S. cerevisiae deletion strains, locus YOR001W, strain rrp6, active compounds read low 1.02 | S. cerevisiae deletion strains, locus YOR061W, strain CKA2, active compounds read low 1.01 | S. cerevisiae deletion strains, locus YOR069W, strain VPS5, active compounds read low 1 | S. cerevisiae deletion strains, locus YOR070C, strain gyp1, active compounds read low 1.01 | S. cerevisiae deletion strains, locus YOR080W, strain dia2, active compounds read low 1.01 | S. cerevisiae deletion strains, locus YOR083W, strain WHI5, active compounds read low 1.02 | S. cerevisiae deletion strains, locus YOR106W, strain vam3, active compounds read low 1.03 | S. cerevisiae deletion strains, locus YOR136W, strain idh2, active compounds read low 1.02 | S. cerevisiae deletion strains, locus YOR144C, strain elg1, active compounds read low 1.01 | S. cerevisiae deletion strains, locus YOR184W, strain ser1, active compounds read low 1.03 | S. cerevisiae deletion strains, locus YOR231W, strain MKK1, active compounds read low 0.995 | S. cerevisiae deletion strains, locus YOR265W, strain rbl2, active compounds read low 1.01 | S. cerevisiae deletion strains, locus YOR270C, strain vph1, active compounds read low 1.04 | S. cerevisiae deletion strains, locus YOR290C, strain snf2, active compounds read low 1 | S. cerevisiae deletion strains, locus YOR316C, strain cot1, active compounds read low 1.02 | S. cerevisiae deletion strains, locus YPL051W, strain arl3, active compounds read low 1.02 | S. cerevisiae deletion strains, locus YPL055C, strain LGE1, active compounds read low 1.01 | S. cerevisiae deletion strains, locus YPL078C, strain atp4, active compounds read low 1.03 | S. cerevisiae deletion strains, locus YPL106C, strain sse1, active compounds read low 1.01 | S. cerevisiae deletion strains, locus YPL240C, strain hsp82, active compounds read low 1.01 | S. cerevisiae deletion strains, locus YPL256C, strain CLN2, active compounds read low 1.03 | S. cerevisiae deletion strains, locus YPR119W, strain clb2, active compounds read low 1.02 | S. cerevisiae deletion strains, locus YPR141C, strain kar3, active compounds read low 1.02 | S. cerevisiae deletion strains, locus YPR163C, strain tif3, active compounds read low 1.04 | S. cerevisiae deletion strains, locus YPR167C, strain met16, active compounds read low 1.02 | S. cerevisiae deletion strains, strain wtn01, active compounds read low 1.02 | S. cerevisiae strains, strain wild type, active compounds read low 0.999
